Results taken from PubChem BioAssay (NCI).
About 79,000 compounds went through this panel and 15% of them were active in at least one assay; those are over-represented in the sample as a whole. Active and inactive are the calls of the source. No stated cut-off is given here; in the data, active means growth inhibition above about 70%; inactive means the rest.

Columns and labels:
[1] = NCI Yeast Anticancer Drug Screen. Data for the rad50 strain (AID 155);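 further: 0% = growth of vehicle-only cultures of the same strain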; details: S. cerevisiae rad50 strain growth inhibition, stronger effect = higher value
In short: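 DNA repair mutant yeast, compound exposure, growth read-out; inhibition is taken relative to vehicle.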

[2] = NCI Yeast Anticancer Drug Screen. Data for the mec2-1 strain (AID 157); details: S. cerevisiae mec2-1 strain, stronger effect = higher value
In short: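 Yeast mec2-1 mutant treated with compound. Readout: growth inhibition vs vehicle controls.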

[3] = NCI Yeast Anticancer Drug Screen. Data for the sgs1 mgt1 strain (AID 161);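 further: 0% = growth of cultures given vehicle only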; details: S. cerevisiae sgs1 mgt1 strain, stronger effect = higher value
In short: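 Genetically altered yeast, compound exposure, growth inhibition relative to vehicle.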

[4] = NCI Yeast Anticancer Drug Screen. Data for the cln2 rad14 strain (AID 165);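 further: 0% = growth equal to vehicle treated cultures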; details: S. cerevisiae cln2 rad14 strain, stronger effect = higher value
In short: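 cln2 rad14 yeast strain; compound exposure; growth inhibition read vs vehicle controls.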

[5] = NCI Yeast Anticancer Drug Screen. Data for the bub3 strain (AID 167); details: S. cerevisiae bub3 mutant strain, stronger effect = higher value
In short: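 In this screen, a yeast mutant lacking normal mitotic checkpoint function is challenged with compound. Relative growth versus vehicle gives the inhibition value.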

[6] = NCI Yeast Anticancer Drug Screen. Data for the mlh1 rad18 strain (AID 175); details: S. cerevisiae mlh1 rad18 strain growth inhibition, stronger effect = higher value
In short: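 Yeast w/ defined DNA-repair lesions; compound exposure; growth vs vehicle controls → % inhibition.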

[7] = at 5.0 µM (retest, dose inferred, filed as 0.5)
[8] = at 50.0 µM (retest, dose inferred, filed as 5.0)

Measured: growth inhibition

C=C1CC2(OC1=O)C(=O)N(C)c1ccccc12 (stereo not drawn)
inactive: [1]; [7] -118% | [1]; [8] 63% | [2]; [7] -31% | [2]; [8] 52% | [3]; [7] -38% | [3]; [8] 67% | [4]; [7] -49% | [4]; [8] 22% | [4]; at 50.0 µM 15% | [5]; [7] -47% | [6]; [7] -111%
active: [1]; at 50.0 µM 84.5% | [2]; at 50.0 µM 87.5% | [3]; at 50.0 µM 82.6% | [5]; [8] 73% | [5]; at 50.0 µM 88.2% | [6]; [8] 71% | [6]; at 50.0 µM 91.7%

O=C1CCCC/C1=C\c1ccc(Cl)c(Cl)c1
active: [1]; [8] 99% | [1]; at 50.0 µM 98.7% | [2]; [8] 100% | [2]; at 50.0 µM 98.6% | [3]; [8] 100% | [3]; at 50.0 µM 99% | [4]; [8] 99% | [4]; at 50.0 µM 95.9% | [5]; [8] 99% | [5]; at 50.0 µM 98.2%
inactive: [1]; [7] 12% | [2]; [7] 6% | [3]; [7] 47% | [4]; [7] 5% | [5]; [7] 9%

Cc1ccc(S(=O)(=O)S/C(=N\c2ccccn2)Nc2ccccn2)cc1
inactive: [1]; [8] 21% | [1]; at 50.0 µM 38.9% | [2]; [8] 32% | [2]; at 50.0 µM 39.9% | [3]; [8] 5% | [3]; at 50.0 µM 58.6% | [4]; [7] 14% | [4]; [8] 16% | [4]; at 50.0 µM 3% | [5]; [8] 11% | [5]; at 50.0 µM 14% | [6]; [8] 29% | [6]; at 50.0 µM 52.1%
active: [1]; [7] 75% | [2]; [7] 72% | [3]; [7] 90% | [5]; [7] 95% | [6]; [7] 85%

O=C1C=CC(=O)C(c2ccc(Cl)cc2)=C1
active: [1]; [8] 96% | [1]; at 50.0 µM 90.8% | [2]; [8] 97% | [2]; at 50.0 µM 93% | [3]; [8] 99% | [3]; at 50.0 µM 92.8% | [4]; [8] 99% | [4]; at 50.0 µM 91.5% | [5]; [8] 97% | [5]; at 50.0 µM 92%
inactive: [1]; [7] 45% | [2]; [7] 54% | [3]; [7] 33% | [4]; [7] 40% | [5]; [7] 44%

O=C(Cc1ccccc1)c1ccccc1C(=O)NNc1ccccc1
inactive: [1]; [7] 7% | [1]; [8] 18% | [1]; at 50.0 µM 49% | [2]; [7] -5% | [2]; [8] 6% | [2]; at 50.0 µM -6.4% | [3]; [7] -4% | [3]; [8] -2% | [3]; at 50.0 µM -8% | [4]; [7] 4% | [4]; [8] 61% | [4]; at 50.0 µM -51.9% | [5]; [7] 43% | [5]; at 50.0 µM 26.2%
active: [5]; [8] 96%

O=C(O)COc1c(Cl)c(Cl)c(Cl)c(Cl)c1Cl.[Cu+2]
inactive: [1]; [7] 28% | [2]; [7] 20% | [3]; [7] 42% | [4]; [7] 7% | [5]; [7] 9%
active: [1]; [8] 98% | [1]; at 50.0 µM 88% | [2]; [8] 99% | [2]; at 50.0 µM 93.7% | [3]; [8] 99% | [3]; at 50.0 µM 92.7% | [4]; [8] 99% | [4]; at 50.0 µM 86% | [5]; [8] 99% | [5]; at 50.0 µM 89.2%

CC(c1ccc2ccccc2c1)c1c(F)cccc1C(=O)O (stereo not drawn)
active: [1]; at 50.0 µM 98.7% | [2]; at 50.0 µM 98.3% | [3]; at 50.0 µM 97.2% | [4]; at 50.0 µM 98.6% | [5]; at 50.0 µM 97.6% | [6]; at 50.0 µM 98.5%
inactive: [1]; [7] 2% | [1]; [8] 50% | [2]; [7] 0% | [2]; [8] 54% | [3]; [7] 0% | [3]; [8] 12% | [4]; [7] -4% | [4]; [8] 64% | [5]; [7] -9% | [5]; [8] 41% | [6]; [7] -16% | [6]; [8] 61%

NC(=S)N/N=C1\CCCCc2ccccc21
inactive: [1]; [7] 5% | [2]; [7] -19% | [3]; [7] 4% | [4]; [7] 13% | [5]; [7] 17% | [6]; [7] 5%
active: [1]; [8] 85% | [1]; at 50.0 µM 85.7% | [2]; [8] 83% | [2]; at 50.0 µM 89.5% | [3]; [8] 87% | [3]; at 50.0 µM 83.8% | [4]; [8] 80% | [4]; at 50.0 µM 83.8% | [5]; [8] 88% | [5]; at 50.0 µM 79.1% | [6]; [8] 91% | [6]; at 50.0 µM 84.2%

CCCCCC1OC(CCCCC)OC(CCCCC)O1 (stereo not drawn)
inactive: [1]; [7] -10% | [1]; [8] 33% | [1]; at 50.0 µM 10.2% | [2]; [7] 13% | [2]; [8] -19% | [2]; at 50.0 µM 6.6% | [3]; [7] 0% | [3]; [8] 7% | [3]; at 50.0 µM 16.3% | [4]; [7] 4% | [4]; [8] 3% | [4]; at 50.0 µM 8.25% | [5]; [7] -12% | [5]; [8] 20% | [5]; at 50.0 µM -13.9% | [6]; [7] -8% | [6]; [8] -3% | [6]; at 50.0 µM 11.7%

COc1ccc(C2C(C#N)(C#N)C2(C#N)C#N)cc1
inactive: [1]; [7] 16% | [1]; at 50.0 µM 63.5% | [2]; [7] 19% | [3]; [7] 21% | [4]; [7] 2% | [5]; [7] 6%
active: [1]; [8] 98% | [2]; [8] 99% | [2]; at 50.0 µM 96.5% | [3]; [8] 98% | [3]; at 50.0 µM 98.3% | [4]; [8] 99% | [4]; at 50.0 µM 88% | [5]; [8] 98% | [5]; at 50.0 µM 94.8%

C(=C/c1cnnc2ccccc12)/c1ccccn1
inactive: [1]; [7] 5% | [1]; at 50.0 µM 67.2% | [2]; [7] 8% | [2]; [8] 43% | [2]; at 50.0 µM 6.2% | [3]; [7] 6% | [3]; [8] 44% | [3]; at 50.0 µM 14.8% | [4]; [7] 0% | [4]; [8] 42% | [4]; at 50.0 µM 45.8% | [5]; [7] -7% | [5]; [8] 28% | [5]; at 50.0 µM -4.45% | [6]; [7] 1% | [6]; [8] 42% | [6]; at 50.0 µM 38.4%
active: [1]; [8] 79%
